Test results published in PubChem BioAssay (NCI).
About 79,000 compounds went through this panel and 15% of them were active in at least one assay; those are over-represented in the sample as a whole. Activity calls are given as the source filed them. Rule as the data show it: active = growth inhibition above about 70%; inactive = the rest.

experiment: NCI Yeast Anticancer Drug Screen. Data for the rad50 strain (AID 155);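 also: 0% = growth of vehicle-only cultures of the same strain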; details: S. cerevisiae rad50 strain growth inhibition; at 50.0 µM; active compounds read high
Outline: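 A DNA repair-deficient yeast mutant serves as the test organism; compound-induced growth inhibition is calculated against vehicle-treated cells.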

| Structure (SMILES) | growth inhibition |
| --- | --- |
| Nc1ccc(CC(N)C(=O)O)cc1 (stereo not given) | -2.7% (inactive) |
| OCCN1OCCCC1c1ccccc1 (stereo not given) | -0.75% (inactive) |
| CCOC(=O)/C=C/n1c2ccccc2c(=O)c2cc(OC)ccc21 | -3.25% (inactive) |
| COC(=O)/C(=N\N)C(C(=O)C(=O)Nc1nc(=S)[nH][nH]1)c1nc2ccc([N+](=O)[O-])cc2[nH]c1=O (stereo not given) | 2.3% (inactive) |
| CN(C)CC1CCCC/C1=N\OC(=O)c1ccccc1 (stereo not given) | -6.9% (inactive) |
| Cc1ccc(-c2cc(C(=O)NN)c(C#N)c(=O)[nH]2)cc1 | 11.4% (inactive) |
| CN(/N=C/c1ccc(O)c(/C=N/N(C)c2ccccn2)n1)c1ccccn1 | -9.45% (inactive) |
| CNC(=O)N(Cl)c1ccc(Cl)cc1 | 5.45% (inactive) |
| NC(CC(=O)O)C(=O)OCc1cccc(N=Nc2ccccc2)c1 (stereo not given) | 7.8% (inactive) |
| CCc1c[nH]c(C=O)c1CC | 6.35% (inactive) |
| O=C1CC(c2ccccc2)S(=O)(=O)c2ccccc2N1 (stereo not given) | -13.6% (inactive) |
| O=C1CSC(c2ccccn2)N1CCN1C(=O)CSC1c1ccccn1 (stereo not given) | 7.4% (inactive) |
| O=C(NC(Cc1c[nH]c2ccccc12)(C(=O)O)C(=O)O)OCc1ccccc1 | 23.1% (inactive) |
| O=S1(=O)CS(=O)(=O)OCCCCO1 | 10.2% (inactive) |
| CCC(COC(=O)C(c1ccccc1)c1ccccc1)NC1CCCCC1 (stereo not given) | 27.4% (inactive) |
| N#CC(C#N)=NO (tested in a mixture with another compound) | 11.8% (inactive) |
| Cn1c(N)nc2c1c(=O)[nH]c(=O)n2C | 12.6% (inactive) |
| COc1ccc2nc(NC(=O)C(=O)C(C(=O)c3ccccc3-c3ccccc3)C3OC(=O)c4ccccc43)sc2c1 (stereo not given) | -3.6% (inactive) |
| O=C(O)c1cc(Br)c(O)cc1O | -11.4% (inactive) |
| CCc1cc(C)cc(C(C)(C)C)c1 | 12.4% (inactive) |

| Structure (SMILES) | growth inhibition |
| --- | --- |
| O=c1[nH]nc(-c2ccccc2)n1/N=C/c1c(O)ccc2ccccc12 | 8.15% (inactive) |
| CC(C)C1CC[N-]CC1.CC(C)C1CC[N-]CC1.[Cl][Pt+2][Cl] | 82.6% (active) |
| C(=C\c1ccco1)/c1ccco1 | 25.1% (inactive) |
| CC(C)(c1cn(Cc2ccccc2)c2ccccc12)c1cn(Cc2ccccc2)c2ccccc12 | 39% (inactive) |
| Cn1c(=O)c2[nH]c(SCC(=O)O)nc2n(C)c1=O | 7.45% (inactive) |
| Cc1cc(C)[n+](C)c(/C=C/c2ccc([N+](=O)[O-])cc2)n1 | 14.2% (inactive) |
| COc1ccc(NC(=O)/C(Cc2nc3ccccc3[nH]c2=O)=N\O)c(OC)c1 | -1.85% (inactive) |
| COc1ccc2c(c1OC)C(Cc1ccccc1)N1CCc3cc4c(cc3C1C2)OCO4 (stereo not given) | 21.4% (inactive) |
| COC1C(O)CC(OC2C(C)OC(Oc3cc(O)c4c(O)c5c(cc4c3)C[C@@H]([C@H](OC)C(=O)[C@@H](O)[C@@H](C)O)[C@H](OC3CC(OC4CC(OC6CC(C)(O)C(O)C(C)O6)C(O)C(C)O4)C(O)C(C)O3)C5=O)CC2OC(C)=O)OC1C (stereo not given in full) | -7.9% (inactive) |
| O=C(O)c1cc2ccccc2c(N=Nc2cc(C(F)(F)F)ccc2Cl)c1O | -12.2% (inactive) |
| COc1ccc(CCCCl)c(C2=NCCc3ccccc32)c1 | 25.2% (inactive) |
| Cc1cccc(C2ON=C(c3ccccc3)N2C23CC4CC(CC(C4)C2)C3)c1 (stereo not given) | -20.8% (inactive) |
| CCN(CC)C1C(=O)NC1C#Cc1ccccc1 (stereo not given) | 19% (inactive) |
| CCCCCCN(CCCCCC)CC(O)c1c(Cl)ccc2ccccc12 (stereo not given) | 99.1% (active) |
| COc1ccc2c(c1)CC/C(=C\C1(Sc3ccccc3)CC1)C2O (stereo not given) | -12.1% (inactive) |
| C[N+](C)([O-])Cc1cccc(NC(=O)c2ccc(C(=O)Nc3cccc(C[N+](C)(C)[O-])c3)cc2)c1 | -4.3% (inactive) |
| CC1(C)C(=O)C(C)(C)C1=NN | 7.5% (inactive) |
| CCC(CC)NCCCNc1cc(OC)cc2cccnc12 | 20.8% (inactive) |
| CC(C)OC(=O)N[C@@H]1c2ccccc2CC[C@H]1I | 24.5% (inactive) |
| c1ccc(-c2cc(-c3ccccc3)c(-c3ccccc3)c(-c3ccccc3)c2)cc1 | 32.1% (inactive) |

experiment: NCI Yeast Anticancer Drug Screen. Data for the mec2-1 strain (AID 157); details: S. cerevisiae mec2-1 strain, at 50.0 µM, active compounds read high
Outline: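 Using mec2-1 yeast: add compound, measure growth, express inhibition versus vehicle-treated cultures.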

| Structure (SMILES) | growth inhibition |
| --- | --- |
| Nc1ccc(CC(N)C(=O)O)cc1 (stereo not given) | -12.8% (inactive) |
| OCCN1OCCCC1c1ccccc1 (stereo not given) | -14.3% (inactive) |
| CCOC(=O)/C=C/n1c2ccccc2c(=O)c2cc(OC)ccc21 | -13.6% (inactive) |
| COC(=O)/C(=N\N)C(C(=O)C(=O)Nc1nc(=S)[nH][nH]1)c1nc2ccc([N+](=O)[O-])cc2[nH]c1=O (stereo not given) | -7.65% (inactive) |
| CN(C)CC1CCCC/C1=N\OC(=O)c1ccccc1 (stereo not given) | -13.8% (inactive) |
| Cc1ccc(-c2cc(C(=O)NN)c(C#N)c(=O)[nH]2)cc1 | 0.55% (inactive) |
| CN(/N=C/c1ccc(O)c(/C=N/N(C)c2ccccn2)n1)c1ccccn1 | 8% (inactive) |
| CNC(=O)N(Cl)c1ccc(Cl)cc1 | 12.9% (inactive) |
| NC(CC(=O)O)C(=O)OCc1cccc(N=Nc2ccccc2)c1 (stereo not given) | -8.35% (inactive) |
| CCc1c[nH]c(C=O)c1CC | -14.1% (inactive) |
| O=C1CC(c2ccccc2)S(=O)(=O)c2ccccc2N1 (stereo not given) | -8.5% (inactive) |
| O=C1CSC(c2ccccn2)N1CCN1C(=O)CSC1c1ccccn1 (stereo not given) | -0.85% (inactive) |
| O=C(NC(Cc1c[nH]c2ccccc12)(C(=O)O)C(=O)O)OCc1ccccc1 | 15.1% (inactive) |
| O=S1(=O)CS(=O)(=O)OCCCCO1 | -5.75% (inactive) |
| CCC(COC(=O)C(c1ccccc1)c1ccccc1)NC1CCCCC1 (stereo not given) | 14.3% (inactive) |
| N#CC(C#N)=NO (tested in a mixture with another compound) | 6.6% (inactive) |
| Cn1c(N)nc2c1c(=O)[nH]c(=O)n2C | -0.75% (inactive) |
| COc1ccc2nc(NC(=O)C(=O)C(C(=O)c3ccccc3-c3ccccc3)C3OC(=O)c4ccccc43)sc2c1 (stereo not given) | 9.75% (inactive) |
| O=C(O)c1cc(Br)c(O)cc1O | -17.6% (inactive) |
| CCc1cc(C)cc(C(C)(C)C)c1 | -17.8% (inactive) |

| Structure (SMILES) | growth inhibition |
| --- | --- |
| O=c1[nH]nc(-c2ccccc2)n1/N=C/c1c(O)ccc2ccccc12 | 17.9% (inactive) |
| CC(C)C1CC[N-]CC1.CC(C)C1CC[N-]CC1.[Cl][Pt+2][Cl] | 48% (inactive) |
| C(=C\c1ccco1)/c1ccco1 | 11.2% (inactive) |
| CC(C)(c1cn(Cc2ccccc2)c2ccccc12)c1cn(Cc2ccccc2)c2ccccc12 | 4.2% (inactive) |
| Cn1c(=O)c2[nH]c(SCC(=O)O)nc2n(C)c1=O | 0.95% (inactive) |
| Cc1cc(C)[n+](C)c(/C=C/c2ccc([N+](=O)[O-])cc2)n1 | 6.95% (inactive) |
| COc1ccc(NC(=O)/C(Cc2nc3ccccc3[nH]c2=O)=N\O)c(OC)c1 | -9.4% (inactive) |
| COc1ccc2c(c1OC)C(Cc1ccccc1)N1CCc3cc4c(cc3C1C2)OCO4 (stereo not given) | 59% (inactive) |
| COC1C(O)CC(OC2C(C)OC(Oc3cc(O)c4c(O)c5c(cc4c3)C[C@@H]([C@H](OC)C(=O)[C@@H](O)[C@@H](C)O)[C@H](OC3CC(OC4CC(OC6CC(C)(O)C(O)C(C)O6)C(O)C(C)O4)C(O)C(C)O3)C5=O)CC2OC(C)=O)OC1C (stereo not given in full) | -3.45% (inactive) |
| O=C(O)c1cc2ccccc2c(N=Nc2cc(C(F)(F)F)ccc2Cl)c1O | -9.65% (inactive) |
| COc1ccc(CCCCl)c(C2=NCCc3ccccc32)c1 | 12.7% (inactive) |
| Cc1cccc(C2ON=C(c3ccccc3)N2C23CC4CC(CC(C4)C2)C3)c1 (stereo not given) | -0.35% (inactive) |
| CCN(CC)C1C(=O)NC1C#Cc1ccccc1 (stereo not given) | 6.5% (inactive) |
| CCCCCCN(CCCCCC)CC(O)c1c(Cl)ccc2ccccc12 (stereo not given) | 96.5% (active) |
| COc1ccc2c(c1)CC/C(=C\C1(Sc3ccccc3)CC1)C2O (stereo not given) | -3.35% (inactive) |
| C[N+](C)([O-])Cc1cccc(NC(=O)c2ccc(C(=O)Nc3cccc(C[N+](C)(C)[O-])c3)cc2)c1 | 1.25% (inactive) |
| CC1(C)C(=O)C(C)(C)C1=NN | 11.8% (inactive) |
| CCC(CC)NCCCNc1cc(OC)cc2cccnc12 | 33.6% (inactive) |
| CC(C)OC(=O)N[C@@H]1c2ccccc2CC[C@H]1I | 5.8% (inactive) |
| c1ccc(-c2cc(-c3ccccc3)c(-c3ccccc3)c(-c3ccccc3)c2)cc1 | 10.1% (inactive) |
